Structures are written as SMILES. Calls of active or inactive are those of the source.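 The calls were made as follows, unless noted: active = NADPH fluorescence slope more negative than the mean of all samples by about 3 SD, 99.7% confidence; inactive = the rest.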

For the first experiment, the target named is Voltage-gated potassium channel subunit beta-2 (Rattus norvegicus) (UniProt P62483). As to the kind of experiment: inhibitors of rat Kvbeta2 reductase activity – biochemical, NADPH fluorescence, primary screen (AID 622;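 active = fluorescence slope higher than the sample average by over 3 SD, cut at about -0.22 in these data, passing the limit was not always enough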;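 also: slope of raw intensity against log time taken from 70 to 1610 s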). As to conditions: recombinant KvBeta, 4-cyanobenzaldehyde reduction, at 10 µM, stronger effect = higher value.
Sequence of Voltage-gated potassium channel subunit beta-2 (Rattus norvegicus) (P62483 whole entry, looked up): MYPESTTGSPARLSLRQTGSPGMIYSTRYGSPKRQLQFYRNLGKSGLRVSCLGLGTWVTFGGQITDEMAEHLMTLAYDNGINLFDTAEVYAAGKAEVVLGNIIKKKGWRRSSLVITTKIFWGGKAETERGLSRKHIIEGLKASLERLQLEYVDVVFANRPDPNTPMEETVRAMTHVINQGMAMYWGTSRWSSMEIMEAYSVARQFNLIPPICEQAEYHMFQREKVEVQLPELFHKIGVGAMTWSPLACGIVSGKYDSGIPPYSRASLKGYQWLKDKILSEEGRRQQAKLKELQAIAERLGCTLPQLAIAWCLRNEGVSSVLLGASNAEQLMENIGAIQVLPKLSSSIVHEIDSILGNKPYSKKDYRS
As for `O=C(CCn1c(=O)c2ccccc2n(CC(=O)NCCC2=CCCCC2)c1=O)NCc1ccco1`, the fluorescence slope is -0.558 (inactive).
In the case of `CCOC(=O)N1CCC(n2c(SCC(=O)NCc3ccco3)nc3ccsc3c2=O)CC1`, the fluorescence slope is -0.386 (inactive).
Regarding `CCOC(=O)N1CCC(NC(=O)c2ccc3c(c2)N(CC)CCS3)CC1`, the fluorescence slope was -0.0283 (active).
For `CC(=O)NC1(C(F)(F)F)NC(=O)N(CC(C)C)C1=O` (stereo not given), the fluorescence slope is -0.5 (inactive).
Same read-out and setting: the same measure for `COc1ccc(CCn2c(-c3ccco3)nc3ccccc3c2=O)cc1OC`: -0.402 (inactive); for `CCCC(=O)Nc1cc(-c2nnc(OC)c3ccccc23)ccc1N1CCOCC1`: -0.522 (inactive); for `O=c1oc2ccccc2c(O)c1CN1CCCCC1`: -0.407 (inactive).
Still for that read-out and setting: to `Nc1nc(N2CCN(C/C=C/c3ccccc3)CC2)nc2ccccc12` belongs -0.607 (inactive); to `Cc1ccc(-c2cn3cccnc3n2)cc1NC(=O)c1ccc(Br)o1`, -0.0541 (active).
Same read-out and setting: to `O=c1[nH]c(Nc2ccccc2)cc2ccccc12` belongs -0.132 (inactive); to `Fc1ccc(-c2nnc(CN3CCN(c4ncc(C(F)(F)F)cc4Cl)CC3)o2)cc1`, -0.435 (inactive).
In the case of `COc1cc(N=c2ssnc2Cl)cc(OC)c1`, the fluorescence slope is -0.557 (inactive).
Same read-out and setting: to `COc1ccc(-c2c(=O)n(OCc3ccccn3)c3ccccc3[n+]2[O-])cc1OC` belongs -0.385 (inactive).
In the case of `Cc1sc2nc(SCC(=O)N3CCN(CCO)CC3)n(-c3ccccc3)c(=O)c2c1C`, the fluorescence slope was -0.456 (inactive).
For `CC(=O)Nc1cccc(NC(=O)C2CCCN2C(=O)Nc2ccc(C)cc2)c1` (stereo not given), the fluorescence slope is -0.507 (inactive).
In the case of `Cc1ccc(C)n1-n1c(C)nc2sc(-c3ccccc3)cc2c1=O`, the fluorescence slope was -0.363 (inactive).
Consider `O=C1c2ccccc2-c2ccc(C(=O)N3CCOCC3)cc21`, for which the fluorescence slope is -0.235 (inactive).
As to `O=C1NC(c2ccccc2)(C(F)(F)F)SC2=CCCCCN12` (stereo not given), the fluorescence slope was -0.545 (inactive).
For the compound `CC1CCCCN1CCNC(=O)C1CCN(S(=O)(=O)c2cccc3cccnc23)CC1` (stereo not given), the fluorescence slope was -0.522 (inactive).
As for `Cc1ccc(-c2nnc3c4ccccc4c(C)nn23)cc1S(=O)(=O)N1CCN(C)CC1`, the fluorescence slope is -0.592 (inactive).
The same measure, in the same setting: the same measure for `O=S(=O)(c1ccc2c(c1)OCCO2)N1CCC(n2nnc3cc(F)ccc32)CC1`: -0.5 (inactive); for `O=C(c1ccco1)N1CCN(S(=O)(=O)c2ccc(C3CCCCC3)cc2)CC1`: -0.501 (inactive); for `CC(=O)c1ccc(NC(=O)CSc2nnc(-c3ccoc3C)n2Cc2ccccc2)cc1`: -0.432 (inactive).
`Cc1cc(NC(=O)CSc2nnc(COc3cccc(C)c3C)n2Cc2ccco2)no1`: the fluorescence slope was -0.6 (inactive).
With `COc1cccc(NC(=O)C2CCN(c3ncccn3)CC2)c1`, the fluorescence slope was -0.437 (inactive).
In the case of `CC1(C)CN=C(N2CCN(c3ncnc4sc5c(c34)CCCC5)CC2)S1`, the fluorescence slope is -0.379 (inactive).
Still for that read-out and setting: to `CCOCCn1c(CN2CCN(c3cccc(Cl)c3)CC2)nc2c1c(=O)n(C)c(=O)n2C` belongs -0.592 (inactive).
For `Clc1ccc(OCCCn2cncn2)cc1Cl`, the fluorescence slope was -0.523 (inactive).
The same measure, in the same setting: to `CN(CC(=O)Nc1ccc(F)c(Cl)c1)S(=O)(=O)c1cccc2nsnc12` belongs -0.34 (inactive).
`O=C(NCc1nc2ccccc2[nH]1)c1ccco1`: the fluorescence slope is -0.38 (inactive).
Turning to `O=C(Cc1cccs1)Nc1ccccc1NC(=O)Cc1cccs1`, the fluorescence slope is -0.366 (inactive).
On to `COc1ccc(-c2nnc(SCC(=O)N3CCCCC3)o2)cc1OC`, for which the fluorescence slope was -0.543 (inactive).
Still for that read-out and setting: to `CCOC(=O)c1cc2c(=O)n3ccccc3nc2n(CCCOC)c1=NC(=O)C(C)(C)C` belongs -0.348 (inactive); to `Cc1onc(-c2ccccc2Cl)c1C(=O)Nc1cnn(Cc2ccccc2)c1`, -0.545 (inactive); to `CC1Cc2ccccc2N1C(=O)c1cccnc1` (stereo not given), -0.422 (inactive).
Turning to `CS(=O)(=O)Nc1ccccc1C(=O)O`, the fluorescence slope is -0.411 (inactive).
On to `O=C1CN(C(=O)COC(=O)C23CC4CC(CC(O)(C4)C2)C3)c2ccccc2N1`, for which the fluorescence slope was -0.597 (inactive).
For the compound `O=C(Nc1ccc(F)cc1)NC1CCN(Cc2nnnn2Cc2ccco2)CC1`, the fluorescence slope was -0.501 (inactive).
For the compound `CCC(=O)c1ccc(OC(=O)c2ccc(Br)o2)cc1`, the fluorescence slope is -0.605 (inactive).
As to `Cc1ccc(NC(=O)CCC(=O)OCC(F)(F)C(F)F)cc1`, the fluorescence slope was -0.454 (inactive).

The next experiment shares this target. Kind of experiment: enhancers of rat Kvbeta2 NADPH turnover – biochemical, NADPH fluorescence, primary screen (AID 623).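 Also: fluorescence intensity change per second fitted from 20 to 320 s.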 As to conditions: Recombinant KvBeta, NADPH fluorescence decrease slope, 10 min; at 10 µM; stronger effect = lower value.
Regarding `O=C(CCn1c(=O)c2ccccc2n(CC(=O)NCCC2=CCCCC2)c1=O)NCc1ccco1`, the NADPH fluorescence slope is -3e-05 (inactive).
Take `CCOC(=O)N1CCC(n2c(SCC(=O)NCc3ccco3)nc3ccsc3c2=O)CC1`: the NADPH fluorescence slope was -2.9e-05 (inactive).
Consider `CCOC(=O)N1CCC(NC(=O)c2ccc3c(c2)N(CC)CCS3)CC1`, for which the NADPH fluorescence slope is -5.8e-06 (inactive).
For `CC(=O)NC1(C(F)(F)F)NC(=O)N(CC(C)C)C1=O` (stereo not given), the NADPH fluorescence slope is 2e-05 (inactive).
As for `COc1ccc(CCn2c(-c3ccco3)nc3ccccc3c2=O)cc1OC`, the NADPH fluorescence slope was -6.5e-05 (inactive).
Still for that read-out and setting: to `CCCC(=O)Nc1cc(-c2nnc(OC)c3ccccc23)ccc1N1CCOCC1` belongs -3.3e-06 (inactive); to `O=c1oc2ccccc2c(O)c1CN1CCCCC1`, -6.8e-05 (inactive).
On to `Nc1nc(N2CCN(C/C=C/c3ccccc3)CC2)nc2ccccc12`, for which the NADPH fluorescence slope is -2.5e-05 (inactive).
For the compound `Cc1ccc(-c2cn3cccnc3n2)cc1NC(=O)c1ccc(Br)o1`, the NADPH fluorescence slope was 1.6e-06 (inactive).
As for `O=c1[nH]c(Nc2ccccc2)cc2ccccc12`, the NADPH fluorescence slope was 1.3e-05 (inactive).
On to `Fc1ccc(-c2nnc(CN3CCN(c4ncc(C(F)(F)F)cc4Cl)CC3)o2)cc1`, for which the NADPH fluorescence slope is -8.4e-06 (inactive).
Take `COc1cc(N=c2ssnc2Cl)cc(OC)c1`: the NADPH fluorescence slope was -8.9e-05 (inactive).
Turning to `COc1ccc(-c2c(=O)n(OCc3ccccn3)c3ccccc3[n+]2[O-])cc1OC`, the NADPH fluorescence slope was -3.7e-09 (inactive).
For the compound `Cc1sc2nc(SCC(=O)N3CCN(CCO)CC3)n(-c3ccccc3)c(=O)c2c1C`, the NADPH fluorescence slope is -4.5e-05 (inactive).
On to `CC(=O)Nc1cccc(NC(=O)C2CCCN2C(=O)Nc2ccc(C)cc2)c1` (stereo not given), for which the NADPH fluorescence slope is -4.3e-06 (inactive).
Take `Cc1ccc(C)n1-n1c(C)nc2sc(-c3ccccc3)cc2c1=O`: the NADPH fluorescence slope was 3.8e-06 (inactive).
Take `O=C1c2ccccc2-c2ccc(C(=O)N3CCOCC3)cc21`: the NADPH fluorescence slope is -1.8e-05 (inactive).
For the compound `O=C1NC(c2ccccc2)(C(F)(F)F)SC2=CCCCCN12` (stereo not given), the NADPH fluorescence slope was 5e-05 (inactive).
Turning to `CC1CCCCN1CCNC(=O)C1CCN(S(=O)(=O)c2cccc3cccnc23)CC1` (stereo not given), the NADPH fluorescence slope was -4e-05 (inactive).
Consider `Cc1ccc(-c2nnc3c4ccccc4c(C)nn23)cc1S(=O)(=O)N1CCN(C)CC1`, for which the NADPH fluorescence slope was -2.9e-05 (inactive).
Take `O=S(=O)(c1ccc2c(c1)OCCO2)N1CCC(n2nnc3cc(F)ccc32)CC1`: the NADPH fluorescence slope was -3e-05 (inactive).
For the compound `O=C(c1ccco1)N1CCN(S(=O)(=O)c2ccc(C3CCCCC3)cc2)CC1`, the NADPH fluorescence slope was -3.8e-05 (inactive).
Still for that read-out and setting: the same measure for `CC(=O)c1ccc(NC(=O)CSc2nnc(-c3ccoc3C)n2Cc2ccccc2)cc1`: -2e-09 (inactive).
For `Cc1cc(NC(=O)CSc2nnc(COc3cccc(C)c3C)n2Cc2ccco2)no1`, the NADPH fluorescence slope is -6.6e-06 (inactive).
As to `COc1cccc(NC(=O)C2CCN(c3ncccn3)CC2)c1`, the NADPH fluorescence slope was -1.9e-05 (inactive).
Turning to `CC1(C)CN=C(N2CCN(c3ncnc4sc5c(c34)CCCC5)CC2)S1`, the NADPH fluorescence slope is -4.9e-05 (inactive).
As for `CCOCCn1c(CN2CCN(c3cccc(Cl)c3)CC2)nc2c1c(=O)n(C)c(=O)n2C`, the NADPH fluorescence slope was -4.2e-05 (inactive).
As for `Clc1ccc(OCCCn2cncn2)cc1Cl`, the NADPH fluorescence slope is 5.3e-06 (inactive).
For the compound `CN(CC(=O)Nc1ccc(F)c(Cl)c1)S(=O)(=O)c1cccc2nsnc12`, the NADPH fluorescence slope is -3.5e-05 (inactive).
With `O=C(NCc1nc2ccccc2[nH]1)c1ccco1`, the NADPH fluorescence slope was -5.6e-05 (inactive).
In the case of `O=C(Cc1cccs1)Nc1ccccc1NC(=O)Cc1cccs1`, the NADPH fluorescence slope was -7.6e-05 (inactive).
As to `COc1ccc(-c2nnc(SCC(=O)N3CCCCC3)o2)cc1OC`, the NADPH fluorescence slope was -9.6e-06 (inactive).
For the compound `CCOC(=O)c1cc2c(=O)n3ccccc3nc2n(CCCOC)c1=NC(=O)C(C)(C)C`, the NADPH fluorescence slope was 7.9e-06 (inactive).
Take `Cc1onc(-c2ccccc2Cl)c1C(=O)Nc1cnn(Cc2ccccc2)c1`: the NADPH fluorescence slope is 6.7e-06 (inactive).
Turning to `CC1Cc2ccccc2N1C(=O)c1cccnc1` (stereo not given), the NADPH fluorescence slope was -8.5e-05 (inactive).
In the case of `CS(=O)(=O)Nc1ccccc1C(=O)O`, the NADPH fluorescence slope was -2.7e-05 (inactive).
Consider `O=C1CN(C(=O)COC(=O)C23CC4CC(CC(O)(C4)C2)C3)c2ccccc2N1`, for which the NADPH fluorescence slope was -3.1e-05 (inactive).
In the case of `O=C(Nc1ccc(F)cc1)NC1CCN(Cc2nnnn2Cc2ccco2)CC1`, the NADPH fluorescence slope is -4.4e-05 (inactive).
As for `CCC(=O)c1ccc(OC(=O)c2ccc(Br)o2)cc1`, the NADPH fluorescence slope was -3e-05 (inactive).
Take `Cc1ccc(NC(=O)CCC(=O)OCC(F)(F)C(F)F)cc1`: the NADPH fluorescence slope is 6.2e-06 (inactive).

The record behind these values is PubChem BioAssay.
